Assay results taken from PubChem BioAssay (NCATS).
Values without a mark were called inactive. Active and inactive are the calls of the source. The call rests on the fitted dose curve; in most records, active means well fitted cell-killing curve with a large enough effect; inconclusive means small, poorly fitted or top-dose-only effect; inactive means flat fitted curve, though single readings scatter.

Assay: Cell Viability - LYMP1-003 - Assay at 24 hr (AID 963);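 on viability change, negative = cytotoxic: plate controls were DMSO only for no effect and tetraoctylammonium bromide positive control for full effect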
Settings: LYMP1-003 lymphoblastoid cell viability; series mostly up to 92.2 µM; viability change, negative = cytotoxic: at the top concentration
Description: NIH Chemical Genomics Center [NCGC]
NIH Molecular Libraries Screening Centers Network [MLSCN]
National Institutes of Environmental Health Sciences [NIEHS]
National Toxicology Program [NTP]
We have developed a 1536-well cell-based assay for quantitative high throughput screening (qHTS) against a number of cell lines to determine in vitro cytotoxicity of small molecules. This particular assay uses a human lymphoblastoid cell line (LYMP1-003) purchased from Coriell Institute for Medical Research.
NCGC Assay Protocol Summary:
The CellTiter-Glo luminescent cell viability assay (Promega) is a homogeneous method to measure the number of viable cells in culture. The end point readout of this assay is based on quantitation of intracellular ATP, an indicator of metabolic activity, using the luciferase reaction. Luciferase catalyzes the oxidation of beetle Luciferin to oxyluciferin and light in the presence of ATP. The luminescent signal is proportional to amount of ATP present.
Using the CellTiter-Glo luminescent cell viability assay, the amount of cellular ATP was measured in the lymphoblastoid cell line with complete culture medium following compound treatment for 24 hours. The assay was performed in opaque white Kalypsys 1536-well plates. In the screen, tetraoctylammonium bromide was used as positive control. Library compounds were measured for their ability to cause acute toxicity in the cell line, as reflected by a decrease in intracellular ATP levels, in a concentration-dependent manner. […] AC50 values were determined from concentration-response data modeled with the standard Hill equation.
qHTS protocol for CellTiter Glo lymphoblastoid cellular assay
[Step] [Parameter] [Value] [Description]
1. Reagent; 5 uL; 2500 lymphoblastoid cells/well
2. Time; 5 hr; 37 C incubation
4. Controls; 23 nL; Tetraoctylammonium bromide 6.4pM to 92 uM
5. Time; 24 hr; 37 C incubation
6. Reagent; 5 uL; CellTiter Glo reagent
7. Time; 30 min; Room Temperature
8. Detection; Luminescence; Viewlux plate reader
Keywords: cell viability, cytotoxicity, lymphoblastoid cell line, luminescence, NTPHTS, NTPHTS_NCGC, NIEHS, DSSTox, MLSMR, MLSCN, NIH Roadmap, qHTS, NCGC
Potency means the concentration at half of the fitted maximal effect.

Compound | viability change, negative = cytotoxic | Potency
Cc1ccc(S(=O)(=O)O)cc1C | 3.73% | 
C[C@H](CCC(=O)O)[C@H]1CC[C@H]2[C@@H]3CC[C@@H]4C[C@H](O)CC[C@]4(C)[C@H]3C[C@H](O)[C@]12C | -2.67% | 
Cc1ncc[nH]1 | -3.41% | 
C[C@H]1O[C@@H](O[C@H]2[C@@H](O)C[C@H](O[C@H]3[C@@H](O)C[C@H](O[C@H]4CC[C@@]5(C)[C@H](CC[C@@H]6[C@@H]5C[C@@H](O)[C@]5(C)[C@@H](C7=CC(=O)OC7)CC[C@]65O)C4)O[C@@H]3C)O[C@@H]2C)C[C@H](O)[C@@H]1O |  | 0.251 µM (active)
CCCCC | -1.06% | 
Oc1ccc(/C=C/c2cc(O)cc(O)c2)cc1 | -7.17% | 
OCC(O)CO |  | inactive
ClC(Cl)Cl | 1.81% | 
C/C=C/C=C/C(=O)O | 2.57% | 
OC[C@H]1O[C@@H]2O[C@H]3[C@H](O)[C@@H](O)[C@@H](O[C@H]4[C@H](O)[C@@H](O)[C@@H](O[C@H]5[C@H](O)[C@@H](O)[C@@H](O[C@H]6[C@H](O)[C@@H](O)[C@@H](O[C@H]7[C@H](O)[C@@H](O)[C@@H](O[C@H]1[C@H](O)[C@H]2O)O[C@@H]7CO)O[C@@H]6CO)O[C@@H]5CO)O[C@@H]4CO)O[C@@H]3CO | 1.91% | 
OCc1ccccc1 | 1.06% | 
CC(C)(C)CC(C)(C)c1ccc(OCCO)cc1 | -11.5% | 
O=P(O)(O)O | 4.68% | 
O.O.O.O.O.O.O.O=S(=O)([O-])[O-].[Co+2] | -13.9% | 
CO/N=C(/C(=O)N[C@@H]1C(=O)N2C(C(=O)O)=C(COC(N)=O)CS[C@H]12)c1ccco1 | -1.4% | 
Nc1nccs1 | -4.33% | 
NC(N)=O | 4.04% | 
O=c1n(CC2CO2)c(=O)n(CC2CO2)c(=O)n1CC1CO1 (configuration not stated) |  | 39.8 µM (active)
Oc1cccc(O)c1O | -16.9% | 

Compound | viability change, negative = cytotoxic | Potency
Nc1ccc(N=Nc2ccccc2)c(N)n1 | -4.36% | 
CC/C=C\C/C=C\C/C=C\CCCCCCCC(=O)O | -12.8% | 
CCCCO |  | inactive
C[C@H](CCC(=O)O)[C@H]1CC[C@H]2[C@@H]3[C@H](O)C[C@@H]4C[C@H](O)CC[C@]4(C)[C@H]3C[C@H](O)[C@]12C | -4.25% | 
C=C1C(CCl)(CCl)C2(Cl)C(Cl)C(Cl)C1(Cl)C2(Cl)Cl (configuration not stated) |  | 50.1 µM (active)
CC1=CCC2CC1C2(C)C (configuration not stated) | -2.16% | 
NCCN | -2.85% | 
CO | 4.12% | 
CC[C@H]1OC(=O)[C@H](C)[C@@H](O[C@H]2C[C@@](C)(OC)[C@@H](O)[C@H](C)O2)[C@H](C)[C@@H](O[C@@H]2O[C@H](C)C[C@H](N(C)C)[C@H]2O)[C@](C)(O)C[C@@H](C)CN(C)[C@H](C)[C@@H](O)[C@]1(C)O | -6.58% | 
OB(O)O | 1.95% | 
CC(C)O | 3.91% | 
CCOC(C)OCC | 2% | 
OCl | -5.1% | 
c1ccc2ccccc2c1 | 3.07% | 
[O-][N+](=Nc1ccccc1)c1ccccc1 | 1.73% | 
Nc1ncnc2c1ncn2[C@H]1CC[C@@H](CO)O1 | 2.17% | 
CC1=CC(=O)NS(=O)(=O)O1 | -3.69% | 
COC(=O)c1ccccc1O | -2.85% | 
